The campaign covered roughly 330,000 compounds. About 7,300 (2.2%) were called active. The sample as a whole holds a higher share of actives than the screen did. A number with no mark means an inactive call.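 Rule for the calls: active = inhibition of at least 40%; inactive = the rest.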
Assay: growth inhibitors of tim10-1 mutant yeast, primary screen, luminescence, uHTS (AID 463190);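 note: mutant grown at 25 °C; 0% = DMSO wells with yeast and 100% = wells holding no yeast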
Details: S. cerevisiae tim10-1 ts strain growth, BacTiter-Glo, 24 h; at 20 µM; hits give high values

SMILES | inhibition
Cc1nc(NC(=O)C2CCCCC2)sc1C | 25.4%
COc1ccccc1CNS(=O)(=O)c1ccc2c(c1)NC(=O)CS2 | -7.01%
COc1ccc(-c2cc(C)nc3nc(N)nn23)cc1 | 10.4%
CN(C)C(=O)c1ccc(NC(=O)c2ccccc2-c2ccccc2)cc1 | 3.15%
COc1ccc(C(=O)CN2C(=O)NC3(CCc4ccccc43)C2=O)c(OC)c1 (stereo unspecified) | -9.01%
O=[N+]([O-])c1ccc(N2CCN(c3ccc(O)cc3)CC2)c(Cl)c1 | 40.3% (active)
C=CCNc1nc(N)c(C(=C(C#N)C#N)c2ccccc2)s1 | 32%
COc1ccc(-c2nnc(SCC(=O)NC3CCCCC3)o2)cc1OC | 17%
O=C(Cc1ccccc1)NC(=S)Nc1ccc(N2CCCCC2)cc1 | 38.6%
COc1cc(C(=O)N(C)Cc2cccc(OC)c2OC)ccc1OCC(=O)Nc1cccc(C(F)(F)F)c1 | 20.8%
CCOc1ccc(OCC)c(-c2c(=O)n(OCc3ccc(Cl)cc3)c3ccccc3[n+]2[O-])c1 | 26.2%
CCOC(=O)C1(C(F)(F)F)N=C(N(C)C)OC(N(C)C)=N1 | 0.707%
O=C(NC(=S)Nc1ccccc1N1CCCCC1)c1ccc(F)cc1 | 32.4%
Cc1ccc(-c2csc(NC(=O)C3=COCCO3)n2)cc1C | 40.5% (active)
COCCN(Cc1ccccc1)C(=O)Cc1ccc(S(=O)(=O)N2CCOCC2)s1 | 18.8%
O=[N+]([O-])c1ccc(C=Nc2ccc(Cl)cc2Cl)s1 | 77.7% (active)
c1ccc(-c2nc(NCc3ccco3)c3ccccc3n2)cc1 | 51.3% (active)
Cn1c(SCC(=O)Nc2ccc(N3CCOCC3)cc2)nnc1C(F)(F)F | -4.28%
CC(=O)Nc1ccc(Sc2ccccc2C(=O)N2CCCC2)cn1 | 7.35%
COc1ccc(NS(=O)(=O)c2ccc(Oc3c(C#N)cccc3C#N)cc2)cc1 | -28.8%
CCOC(=O)C1CCCN(S(=O)(=O)c2ccc3c(c2)C(C)(C)C(=O)N3C)C1 (stereo unspecified) | -10.8%

SMILES | inhibition
Cc1ccc(Cl)cc1NC(=O)C1CCCN(c2cnccn2)C1 (stereo unspecified) | 12.5%
Cc1cccc(NC(=S)N2CCCC(c3nc4ccccc4[nH]3)C2)c1 (stereo unspecified) | 0.466%
CN(C(=O)COc1nnc(-c2cccs2)c(-c2cccs2)n1)c1ccccc1 | 46.6% (active)
Cc1ccc(CNC(=O)Cc2cn(C)c3ccccc23)cc1 | 27.3%
Cc1ccc(C(=O)COc2cccc(NC(=O)c3ccco3)c2)cc1 | 40.3% (active)
CCC(C)c1ccccc1NC(=O)CN(C)CC(=O)Nc1ccccc1SC (stereo unspecified) | 11.9%
CCOCCCNC(=O)c1ccc(CS(=O)(=O)c2cccc(C(F)(F)F)c2)o1 | 6.36%
CCCc1[nH]nc2c1C(c1ccc(Br)s1)C(C#N)=C(N)O2 (stereo unspecified) | 83% (active)
Cc1ccc(N=Cc2c(O)n(-c3nccs3)c(=O)c3ccccc23)c(C)c1 | 9.76%
CN1CCN(S(=O)(=O)c2ccc(N3CCN(S(=O)(=O)c4cccs4)CC3)nc2)CC1 | -3.27%
CC(C)c1ccc(S(=O)(=O)NC2CCCC2)cc1 | 19%
Cc1ccc(-c2csc(-c3c[nH]c4ccccc34)n2)cc1 | 60.4% (active)
O=C(NCC1CCCO1)C1CCN(C2CCN(C(=O)C3CCCCC3)CC2)CC1 (stereo unspecified) | -2.3%
COc1ccc(NC(=O)CCNC(=O)Cn2cnc3sc4c(c3c2=O)CCCC4)cc1OC | -10.3%
CCC(=O)Nc1nnc(S(=O)(=O)N(CC(C)C)c2ccccc2)s1 | -0.846%
O=[N+]([O-])c1ccc2nc(-c3ccccn3)[nH]c2c1 | 34.1%
CCN(CC(=O)Nc1ccccc1C(=O)NC1CC1)Cc1cccs1 | 17.5%
COc1cc(C(c2c(NC(=O)c3ccco3)sc(C)c2C)N2CCOCC2)cc(OC)c1OC (stereo unspecified) | 20.7%
CN1CCN(C(=O)CCc2ncc(C(F)(F)F)cc2Cl)CC1 | -4.04%
C=CCn1c(COc2ccc(F)cc2)nnc1SCC(=O)Nc1cccc(S(N)(=O)=O)c1 | -3.82%
c1ccc2c(c1)CCc1snnc1-2 | -9.47%

SMILES | inhibition
CC(=O)Oc1cccc(C(=O)Nc2ccccc2NC(=O)c2cccc(OC(C)=O)c2)c1 | -9.31%
CCCN=C1N(C)C[C@@H]2[C@@H]3C(=O)N(Cc4ccccc4)C(=O)[C@@H]3[C@](C)(C(=O)OC)N12 | 0.857%
Cc1ccccc1-c1ccc(Nc2ccc(C(=O)N3CCOCC3)cc2)nn1 | 3.37%
CCCn1nnc2sc3c(c2c1=O)CCC(C)C3 (stereo unspecified) | 9.67%
Cc1cccc(C)c1NC(=O)CN1C(=O)C(C)Oc2ccccc21 (stereo unspecified) | 3.34%
O=C(/C=C/c1cccs1)NCc1cccnc1 | 8.39%
O=C(CNS(=O)(=O)c1ccccc1)NCC(=O)OCc1ccccc1F | 9.03%
Cc1cc(/C=C(/C#N)C(=O)Nc2ccc(Cl)cc2)c(C)n1-c1cccnc1 | 20.6%
COc1ccc(CCNCc2c(-c3ccccc3)n(C)c3ccccc23)cc1 | 40.2% (active)
COC(=O)CC(=O)N1CCN(c2ccc(Cl)c(Cl)c2)CC1 | 5.73%
CN1C(=O)[C@H]2[C@@H](/C=C/c3ccccc3)N3C(=O)CN(Cc4ccc(-c5ccccc5)cc4)C(=O)[C@@]3(C)[C@H]2C1=O | 1.58%
CC(NC(=S)Nc1ccccc1)C1COc2ccccc2O1 (stereo unspecified) | 44.1% (active)
CC(=O)Nc1ccc(/C=C/C(=O)c2ccccc2)cc1 | 51.4% (active)
Cc1ccc(CCNC(=O)C2CCN(S(=O)(=O)N3CCCC3)CC2)cc1 | 4.68%
CC(=O)Nc1ccccc1OC(=O)N1CCOCC1 | -3.71%
Cc1ccc(N2C(=O)C3C4C=CC(CC4)C3C2=O)cc1Br (stereo unspecified) | 6.71%
CCOC(=O)c1ccc(NC(=O)c2nc[nH]c2C(=O)NCc2ccccc2)cc1 | 41.1% (active)
Cc1cc(C(C)(C)C)n2nc(C)c(-c3ccccc3)c2n1 | 8.46%
CC(=O)Oc1ccc(C(=O)Nc2nccs2)cc1 | 8.42%

— PubChem BioAssay AID463190 (Sanford-Burnham Center for Chemical Genomics, 2010)
